Experimental data taken from PubChem BioAssay (NCI).
This is part of a sample that, as a whole, favours compounds with a hit. Of some 83,000 tested, about 20% had one in any assay.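 Treatment: one concentration, 48 hours, 96-well format. Scoring: percent growth, with anything below 10 considered active.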 A number with no mark means an inactive call. The source made the active and inactive calls.

Legend:
Assay in all cases: NCI-60 one-dose screen, 48 h (100 = growth as untreated, 0 = no growth, -100 = all killed)
Conditions in all cases: 10 µM unless noted
SK-MEL-2 melanoma = tested on: SK-MEL-2 melanoma
EKVX NSCLC = tested on: EKVX NSCLC
SN12C renal = tested on: SN12C renal
UO-31 renal = tested on: UO-31 renal
TK-10 renal = tested on: TK-10 renal
ACHN renal = tested on: ACHN renal
CAKI-1 renal = tested on: CAKI-1 renal
CCRF-CEM leukemia = tested on: CCRF-CEM leukemia
MOLT-4 leukemia = tested on: MOLT-4 leukemia
SR leukemia = tested on: SR leukemia
RPMI-8226 leukemia = tested on: RPMI-8226 leukemia
OVCAR-8 ovarian = tested on: OVCAR-8 ovarian
OVCAR-5 ovarian = tested on: OVCAR-5 ovarian
OVCAR-4 ovarian = tested on: OVCAR-4 ovarian
SK-OV-3 ovarian = tested on: SK-OV-3 ovarian
IGROV1 ovarian = tested on: IGROV1 ovarian
OVCAR-3 ovarian = tested on: OVCAR-3 ovarian
HS 578T breast = tested on: HS 578T breast
NCI/ADR-RES ovarian = tested on: NCI/ADR-RES ovarian

SMILES	growth (SK-MEL-2 melanoma)	growth (EKVX NSCLC)	growth (SN12C renal)	growth (UO-31 renal)	growth (TK-10 renal)	growth (ACHN renal)	growth (CAKI-1 renal)	growth (CCRF-CEM leukemia)	growth (MOLT-4 leukemia)	growth (SR leukemia)	growth (RPMI-8226 leukemia)	growth (OVCAR-8 ovarian)	growth (OVCAR-5 ovarian)	growth (OVCAR-4 ovarian)	growth (SK-OV-3 ovarian)	growth (IGROV1 ovarian)	growth (OVCAR-3 ovarian)	growth (HS 578T breast)	growth (NCI/ADR-RES ovarian)
COc1cc2c(cc1[N+](=O)[O-])-c1ccc([N+](=O)[O-])cc1/C2=N\O	92.6%	76.7%	91.1%	67.6%	78.9%	72.5%	83.4%	78.2%	83.3%	62%	84%	80.1%	102%	79.6%	96.4%	97.3%	104%	89%	77.1%
COc1cc2nc(Cc3ccc(C)cc3)[nH]c(=O)c2cc1OC	123%	109%	99.6%	97.5%	292%	110%	129%	1.89% (active)	95%	100%	88.2%	104%	102%	108%	113%	109%	109%	100%	102%
O=C(N=Nc1c(O)[nH]c2ccc(F)cc12)c1cc2ccccc2[nH]1	91%	89%	91.2%	76.2%	106%	100%	80.7%	99.5%	99.2%	95.1%	92%	97.2%	103%	99.9%	110%	79.3%	101%	101%	100%
COc1ccc(CC(C)=C(c2ccc(OCCN(C)C)cc2)c2ccc(OCCN(C)C)cc2)cc1	108%	88.5%	75.2%	60.6%	99.6%	98%	84%	17.1%	64.6%	-13.2% (active)	56.2%	86%	86.8%	90.1%	85.7%	74.6%	83.8%	74.6%	86.4%
Nc1c(Cl)cc([N+](=O)[O-])cc1Br	121%	89.1%	97%	90%	115%	112%	85.4%	104%	105%	99.5%	86.8%	93.9%	103%	102%	110%	114%	102%	105%	95%
c1ccc2c(-c3c4ccsc4cc4[nH]c5ccccc5c34)c[nH]c2c1	23.9%	53.3%	50.1%	40.1%	76%	43.3%	34.5%	19.8%	32.2%	25.7%	14.8%	56.9%	75.2%	40.8%	49.5%	38.1%	13.8%	33.4%	20.4%
O=C(/C=C/c1ccc[nH]1)c1ccc(-n2ccc(C(F)(F)F)n2)cc1	95%	79.1%	60.1%	-77.1% (active)	103%	99.5%	93.4%	25.7%	72.5%	28.4%	-19.3% (active)	88%	89%	97.7%	114%	103%	0.498% (active)	100%	88.3%
N#C/C(=C\c1ccc(Br)cc1)n1nnc2cccc(F)c21	22.3%	61.8%	4.62% (active)	2.69% (active)	15.6%	20.2%	18.2%	-2.73% (active)	1.33% (active)	10.1%	-19.6% (active)	8.42% (active)	10.5%	17.5%	78.3%	4.13% (active)	-31.5% (active)	-11.1% (active)	3.27% (active)
c1ccc(-c2nn(-c3ccccc3)[n+](-c3ccccc3-c3ccccc3)n2)cc1	-15.8% (active)	11.7%	12.9%	80.1%	26%	56%	88.2%	17.2%	22.9%	8.06% (active)	15.3%	-32.8% (active)	37.1%	22.3%	36.5%	30.9%	1.32% (active)	9.51% (active)	93.1%
O=C(Nc1cccc(C2=NCCN2)c1)c1ccc(OCCCOc2ccc(C(=O)Nc3cccc(C4=NCCN4)c3)cc2)cc1	-47.3% (active)	69.4%	23.6%	85.7%	81.5%	75.3%	65.1%	33.5%	25.4%	11.9%	-3.7% (active)	55%	24.8%	13.2%	31.6%	-40.2% (active)	5.65% (active)	35.6%	104%
CC(Oc1ccc(C(=O)NS(=O)(=O)C(C)(C)C)cc1C(F)(F)F)c1ccc(Oc2ccccc2)cn1 (centres undefined)	35.5%	86.5%	86.1%	67.9%	79.7%	89.4%	40.8%	74.1%	98.5%	25.9%	94.8%	75.2%	101%	93.1%	104%	64.8%	8.07% (active)	60.4%	83%
CCCCCN1C=C/C(=C\C(=O)N(C)c2cccc3ccccc23)c2ccccc21	109%	89.1%	100%	82.5%	105%	104%	89.8%	89.5%	99%	81.5%	78.5%	98.4%	109%	86.5%	99.6%	93.7%	96.9%	99.9%	106%
Cc1cc2nc(-c3ccccc3)c(-c3ccccc3)nc2cc1C	107%	89.2%	92.8%	113%	125%	114%	98.7%	99.4%	89%	76.9%	88.1%	108%	115%	98.9%	108%	112%	113%	118%	93.1%
FC(F)(F)c1cccc(Nc2ccccc2)c1	88.7%	101%	101%	97.6%	94%	99.6%	97.5%	109%	89.9%	88.2%	104%	101%	95.4%	108%	119%	102%	118%	105%	96.2%
CC(=O)c1cc2c(N)c(C(=O)Nc3cncc4ccccc34)sc2nc1C	91.2%	100%	95.3%	80.1%	119%	97.1%	83.8%	104%	90.3%	77.5%	94.9%	104%	104%	113%	93.6%	104%	110%	95.3%	104%
Nc1c(C(=O)Nc2cccc3ccncc23)sc2nc3c(cc12)C(=O)CCC3	25.1%	62.1%	54.5%	57.7%	68.2%	51.2%	37.7%	21.5%	85.2%	33.3%	64.6%	68.1%	68.5%	80.7%	35.3%	57.8%	3.84% (active)	21.3%	68.4%
